About 7,900 targets were measured; listed, in parts, are those with a hit and a random draw of the rest. About 0.6% of all pairs of compound and target were hits.
Tests used:
Test in all cases: log2 fold change, soluble protein after heating vs DMSO (PISA); higher = thermal stabilisation; K562 cells, 10 uM, 30 min; active = over 0.2 and 3.5 SD of the protein, either way, in both replicates (recomputed)
saracatinib = compound: CN1CCN(CCOc2cc(OC3CCOCC3)c3c(Nc4c(Cl)ccc5c4OCO5)ncnc3c2)CC1 [saracatinib]
Method in brief: (§1)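 K562 cells (2×10^6 cells/mL) were treated with 10 μM compound for 30 min, and aliquots were heated for 3 min over 48°C-58°C. Pooled aliquots were extracted in PBS with 0.5% NP-40 at 4°C, and the supernatant after 21,000xg for 90 min was measured by TMTpro 16plex LC-MS/MS with channel sums equalised. Reported thermal stability, relative to control samples and from duplicates, is a log2 fold change.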

sotrastaurin = compound: CN1CCN(c2nc(C3=C(c4c[nH]c5ccccc45)C(=O)NC3=O)c3ccccc3n2)CC1 [sotrastaurin]
Method in brief: as §1

alvocidib = compound: CN1CC[C@H](c2c(O)cc(O)c3c(=O)cc(-c4ccccc4Cl)oc23)[C@H](O)C1 [alvocidib]
Method in brief: as §1

Tubastatin A = compound: CN1CCc2c(c3ccccc3n2Cc2ccc(C(=O)NO)cc2)C1 [Tubastatin A]
Method in brief: as §1

[1] = compound: CNC(=O)C1=CC=CC=C1NC2=NC(=NC=C2Cl)NC3=C(C=C(C=C3)N4CCOCC4)OC
Method in brief: as §1

defactinib = compound: CNC(=O)c1ccc(Nc2ncc(C(F)(F)F)c(NCc3nccnc3N(C)S(C)(=O)=O)n2)cc1 [defactinib]
Method in brief: as §1

rucaparib = compound: CNCc1ccc(-c2[nH]c3cc(F)cc4c3c2CCNC4=O)cc1 [rucaparib]
Method in brief: as §1

[2] = compound: CNc1nc(-c2ccc3c(N)n[nH]c3c2)cc(N2C[C@@H](C(=O)NC3CCCCC3)CC[C@H]2C)n1
Method in brief: as §1

encorafenib = compound: COC(=O)N[C@@H](C)CNc1nccc(-c2cn(C(C)C)nc2-c2cc(Cl)cc(NS(C)(=O)=O)c2F)n1 [encorafenib]
Method in brief: as §1

[3] = compound: COC(=O)[C@H](CCSC)NC(=O)C1=C(C=C(C=C1)NC[C@H](CS)N)C2=CC=CC=C2
Method in brief: as §1

[4] = compound: COC1=CC=C(C=C1)CN2C=CC3=C2C=C(C=C3)C(=O)NO
Method in brief: as §1

filanesib = compound: CON(C)C(=O)N1N=C(c2cc(F)ccc2F)S[C@@]1(CCCN)c1ccccc1 [filanesib]
Method in brief: as §1

zotarolimus = compound: CO[C@H]1C[C@@H]2CC[C@@H](C)[C@@](O)(O2)C(=O)C(=O)N2CCCC[C@H]2C(=O)O[C@H]([C@H](C)C[C@@H]2CC[C@H](n3cnnn3)[C@H](OC)C2)CC(=O)[C@H](C)/C=C(\C)[C@@H](O)[C@@H](OC)C(=O)[C@H](C)C[C@H](C)/C=C/C=C/C=C/1C [zotarolimus]
Method in brief: as §1

alisertib = compound: COc1cc(Nc2ncc3c(n2)-c2ccc(Cl)cc2C(c2c(F)cccc2OC)=NC3)ccc1C(=O)O [alisertib]
Method in brief: as §1

[5] = compound: COc1cc2nc(-c3cc(F)ccc3O)nc(N[C@@H]3CNC[C@H]3C(C)(C)O)c2cc1OC
Method in brief: as §1

gefitinib = compound: COc1cc2ncnc(Nc3ccc(F)c(Cl)c3)c2cc1OCCCN1CCOCC1 [gefitinib]
Method in brief: as §1

[6] = compound: COc1cccc2cc(-c3nc([C@H]4CC[C@H](C(=O)O)CC4)n4ncnc(N)c34)[nH]c12
Method in brief: as §1

lapatinib = compound: CS(=O)(=O)CCNCc1ccc(-c2ccc3ncnc(Nc4ccc(OCc5cccc(F)c5)c(Cl)c4)c3c2)o1 [lapatinib]
Method in brief: as §1

pictilisib = compound: CS(=O)(=O)N1CCN(Cc2cc3nc(-c4cccc5[nH]ncc45)nc(N4CCOCC4)c3s2)CC1 [pictilisib]
Method in brief: as §1

idasanutlin = compound: COc1cc(C(=O)O)ccc1NC(=O)[C@@H]1N[C@@H](CC(C)(C)C)[C@](C#N)(c2ccc(Cl)cc2F)[C@H]1c1cccc(Cl)c1F [idasanutlin]
Method in brief: as §1

Measured: log2 fold change

TENT5C (UniProt Q5VWP2)
UniProt Q5VWP2, sequence (Q5VWP2 whole entry, looked up): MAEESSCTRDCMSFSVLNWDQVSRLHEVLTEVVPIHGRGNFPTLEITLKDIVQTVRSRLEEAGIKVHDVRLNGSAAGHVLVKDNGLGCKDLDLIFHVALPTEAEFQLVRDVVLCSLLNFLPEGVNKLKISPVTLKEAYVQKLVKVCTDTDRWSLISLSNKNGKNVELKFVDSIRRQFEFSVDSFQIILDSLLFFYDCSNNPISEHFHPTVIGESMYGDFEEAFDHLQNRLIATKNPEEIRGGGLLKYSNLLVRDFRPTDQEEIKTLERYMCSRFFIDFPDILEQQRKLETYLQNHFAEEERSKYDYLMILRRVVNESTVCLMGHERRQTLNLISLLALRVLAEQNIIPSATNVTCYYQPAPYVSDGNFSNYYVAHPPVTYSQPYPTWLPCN
inactive: saracatinib -0.127 | sotrastaurin 0.035 | alvocidib 0.115 | Tubastatin A 0.004 | [1] -0.133 | defactinib 0.071 | rucaparib 0.171 | [2] -0.071 | encorafenib 0.094 | [3] -0.011 | [4] -0.133 | filanesib 0.049 | alisertib 0 | [5] 0.075 | gefitinib 0.002 | [6] -0.021 | lapatinib -0.092 | pictilisib 0.168
active: zotarolimus -0.56

SRPRB (UniProt Q9Y5M8)
UniProt Q9Y5M8, sequence (Q9Y5M8 whole entry, looked up): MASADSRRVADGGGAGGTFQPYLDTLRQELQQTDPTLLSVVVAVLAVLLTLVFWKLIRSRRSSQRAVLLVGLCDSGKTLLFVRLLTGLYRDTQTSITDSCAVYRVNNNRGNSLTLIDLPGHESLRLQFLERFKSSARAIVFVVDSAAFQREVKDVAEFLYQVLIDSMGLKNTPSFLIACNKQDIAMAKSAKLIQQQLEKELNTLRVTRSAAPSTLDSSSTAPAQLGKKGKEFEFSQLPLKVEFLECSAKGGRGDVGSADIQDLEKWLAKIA
inactive: saracatinib -0.03 | sotrastaurin -0.036 | alvocidib 0.002 | Tubastatin A 0.004 | [1] 0.087 | defactinib 0.026 | rucaparib 0.151 | [2] 0.032 | encorafenib -0.013 | [3] -0.064 | [4] 0.133 | filanesib -0.076 | zotarolimus 0.018 | idasanutlin -0.11 | alisertib -0.021 | [5] 0.136 | gefitinib -0.001 | [6] -0.03 | lapatinib 0.048 | pictilisib -0.022

SMIM20 isoform 2 (UniProt Q8N5G0)
UniProt Q8N5G0, sequence (Q8N5G0 whole entry, looked up): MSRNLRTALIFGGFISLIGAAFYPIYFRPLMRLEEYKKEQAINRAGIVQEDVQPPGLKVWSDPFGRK
inactive: saracatinib 0 | sotrastaurin 0.056 | alvocidib -0.024 | Tubastatin A -0.013 | [1] 0.018 | defactinib -0.138 | rucaparib -0.088 | [2] -0.094 | encorafenib -0.055 | [3] -0.143 | filanesib 0.093 | zotarolimus -0.037 | idasanutlin 0.095 | alisertib -0.056 | [5] 0.024 | gefitinib 0.057 | [6] 0.091 | lapatinib -0.044 | pictilisib -0.044

SRFBP1 (UniProt Q8NEF9)
UniProt Q8NEF9, sequence (Q8NEF9 whole entry, looked up): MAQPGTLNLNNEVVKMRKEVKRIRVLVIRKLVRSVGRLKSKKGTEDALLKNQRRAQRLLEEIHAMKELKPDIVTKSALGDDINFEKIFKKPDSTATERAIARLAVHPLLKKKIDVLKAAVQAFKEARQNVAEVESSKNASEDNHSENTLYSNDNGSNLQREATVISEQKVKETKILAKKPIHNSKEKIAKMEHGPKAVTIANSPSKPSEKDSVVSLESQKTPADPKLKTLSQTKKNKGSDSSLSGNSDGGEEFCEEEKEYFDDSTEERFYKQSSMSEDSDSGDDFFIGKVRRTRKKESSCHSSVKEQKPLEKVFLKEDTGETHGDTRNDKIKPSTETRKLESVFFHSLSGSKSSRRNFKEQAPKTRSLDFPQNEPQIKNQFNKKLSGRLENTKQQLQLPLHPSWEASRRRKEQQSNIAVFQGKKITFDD
inactive: saracatinib 0.038 | sotrastaurin -0.01 | alvocidib 0.096 | Tubastatin A 0.084 | [1] 0.052 | [2] -0.15 | encorafenib -0.057 | [4] 0.013 | filanesib 0.193 | zotarolimus -0.021 | idasanutlin -0.018 | alisertib -0.027 | [5] 0.306 | gefitinib 0.06 | [6] -0.072 | lapatinib 0.13 | pictilisib -0.065
active: rucaparib 0.446

TBRG4 (UniProt Q969Z0)
UniProt Q969Z0, sequence (Q969Z0 whole entry, looked up): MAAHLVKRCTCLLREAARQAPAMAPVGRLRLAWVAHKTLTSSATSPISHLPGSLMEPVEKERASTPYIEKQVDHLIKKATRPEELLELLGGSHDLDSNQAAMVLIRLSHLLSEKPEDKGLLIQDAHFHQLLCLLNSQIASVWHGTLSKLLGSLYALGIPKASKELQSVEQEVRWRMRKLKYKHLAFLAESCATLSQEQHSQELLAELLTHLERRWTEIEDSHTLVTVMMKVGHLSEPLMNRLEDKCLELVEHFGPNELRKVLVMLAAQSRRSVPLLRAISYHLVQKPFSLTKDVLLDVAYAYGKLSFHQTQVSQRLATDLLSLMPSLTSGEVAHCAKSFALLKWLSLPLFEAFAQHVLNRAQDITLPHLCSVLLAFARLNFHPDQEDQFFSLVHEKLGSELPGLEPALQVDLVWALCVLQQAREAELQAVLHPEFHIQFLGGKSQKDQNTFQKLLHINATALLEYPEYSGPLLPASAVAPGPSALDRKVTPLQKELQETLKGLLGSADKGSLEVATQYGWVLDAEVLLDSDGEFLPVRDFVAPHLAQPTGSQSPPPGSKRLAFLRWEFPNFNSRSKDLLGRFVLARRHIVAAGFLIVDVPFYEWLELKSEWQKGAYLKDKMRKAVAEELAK
inactive: saracatinib -0.093 | sotrastaurin -0.431 | alvocidib -0.345 | Tubastatin A 0.044 | [1] -0.177 | defactinib -0.25 | rucaparib 0.008 | [2] -0.144 | encorafenib 0.071 | [3] -0.062 | [4] 0.062 | filanesib -0.551 | zotarolimus -0.007 | idasanutlin -0.021 | alisertib 0.032 | [5] -0.274 | gefitinib -0.121 | [6] 0.073 | lapatinib -0.051 | pictilisib -0.036

STK39 (UniProt Q9UEW8)
inactive: saracatinib -0.014 | sotrastaurin -0.017 | alvocidib 0.013 | Tubastatin A 0.009 | [1] -0.045 | defactinib -0.015 | rucaparib 0.014 | [2] -0.008 | encorafenib 0.039 | [3] 0.056 | [4] -0.016 | filanesib -0.033 | zotarolimus 0.062 | idasanutlin -0.06 | alisertib -0.044 | [5] 0.034 | gefitinib -0.014 | [6] -0.036 | lapatinib -0.002 | pictilisib 0.107

TACC2 (UniProt O95359)
inactive: saracatinib -0.003 | sotrastaurin 0.115 | alvocidib -0.084 | Tubastatin A -0.041 | [1] 0.075 | defactinib -0.091 | rucaparib -0.045 | [2] -0.105 | encorafenib -0.013 | [3] 0.039 | filanesib -0.107 | zotarolimus -0.003 | idasanutlin -0.042 | alisertib 0.1 | [5] 0.01 | gefitinib -0.027 | [6] 0.011 | lapatinib 0.011 | pictilisib 0.046

TANK (UniProt Q92844)
inactive: saracatinib 0.118 | sotrastaurin 0.033 | alvocidib 0.081 | Tubastatin A 0.03 | [1] 0.236 | defactinib 0.045 | rucaparib -0.016 | [2] 0.052 | encorafenib 0.064 | [3] -0.03 | [4] 0.017 | filanesib 0.03 | zotarolimus -0.024 | idasanutlin 0.02 | alisertib -0.028 | [5] 0.097 | gefitinib -0.032 | [6] 0.048 | lapatinib -0.015 | pictilisib 0.027

SLK isoform 2 (UniProt Q9H2G2)
inactive: saracatinib -0.015 | sotrastaurin -0.192 | alvocidib -0.031 | Tubastatin A 0.025 | [1] 0.079 | defactinib -0.089 | rucaparib 0.048 | [2] 0.02 | encorafenib 0.052 | [3] 0.012 | [4] 0.001 | filanesib 0.042 | zotarolimus -0.007 | idasanutlin -0.008 | alisertib -0.045 | [5] -0.103 | gefitinib 0.025 | [6] -0.079 | lapatinib -0.193
active: pictilisib 0.212

TAF6L (UniProt Q9Y6J9)
UniProt Q9Y6J9, sequence (Q9Y6J9 whole entry, looked up): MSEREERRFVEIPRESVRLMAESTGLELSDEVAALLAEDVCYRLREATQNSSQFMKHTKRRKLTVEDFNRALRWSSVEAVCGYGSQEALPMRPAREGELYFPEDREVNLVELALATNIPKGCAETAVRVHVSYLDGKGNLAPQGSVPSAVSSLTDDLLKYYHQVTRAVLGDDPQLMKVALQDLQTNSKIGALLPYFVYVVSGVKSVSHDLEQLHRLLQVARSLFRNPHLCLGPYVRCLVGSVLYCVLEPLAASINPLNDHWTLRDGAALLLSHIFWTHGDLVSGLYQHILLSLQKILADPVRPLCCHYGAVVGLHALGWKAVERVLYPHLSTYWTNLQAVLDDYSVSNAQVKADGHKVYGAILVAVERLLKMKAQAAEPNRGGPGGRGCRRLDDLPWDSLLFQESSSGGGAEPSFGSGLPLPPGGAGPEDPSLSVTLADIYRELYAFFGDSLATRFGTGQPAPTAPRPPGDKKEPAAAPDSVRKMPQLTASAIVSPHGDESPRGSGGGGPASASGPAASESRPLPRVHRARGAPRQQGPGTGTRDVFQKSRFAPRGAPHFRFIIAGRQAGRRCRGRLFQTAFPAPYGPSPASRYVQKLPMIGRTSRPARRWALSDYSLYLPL
inactive: saracatinib 0.148 | sotrastaurin -0.2 | alvocidib -0.055 | Tubastatin A -0.012 | [1] -0.044 | [2] 0.035 | filanesib 0.177 | zotarolimus 0.049 | idasanutlin 0.001 | alisertib -0.13 | [5] 0.166 | gefitinib 0.054 | [6] 0.038 | lapatinib -0.133 | pictilisib 0.166

STAT5B (UniProt P51692)
inactive: saracatinib -0.231 | sotrastaurin -0.083 | alvocidib -0.023 | Tubastatin A 0.045 | [1] -0.053 | defactinib -0.33 | rucaparib 0.105 | [2] 0.138 | encorafenib 0.073 | [3] -0.052 | [4] 0.13 | filanesib -0.036 | zotarolimus 0.112 | idasanutlin 0.086 | alisertib -0.038 | [5] -0.115 | gefitinib 0.046 | [6] -0.094 | lapatinib 0.029 | pictilisib -0.148

SMARCB1 (UniProt Q12824)
UniProt Q12824, sequence (Q12824 whole entry, looked up): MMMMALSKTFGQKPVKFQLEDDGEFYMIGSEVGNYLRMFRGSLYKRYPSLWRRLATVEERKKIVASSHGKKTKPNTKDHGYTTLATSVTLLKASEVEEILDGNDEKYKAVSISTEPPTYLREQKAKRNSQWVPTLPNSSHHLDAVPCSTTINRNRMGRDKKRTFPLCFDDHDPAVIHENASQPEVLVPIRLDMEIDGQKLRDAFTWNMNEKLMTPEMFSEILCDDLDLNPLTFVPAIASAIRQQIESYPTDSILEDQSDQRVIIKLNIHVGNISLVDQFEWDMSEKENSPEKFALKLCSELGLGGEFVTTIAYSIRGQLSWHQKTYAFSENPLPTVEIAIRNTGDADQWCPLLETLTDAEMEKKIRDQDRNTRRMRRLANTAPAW
inactive: saracatinib -0.09 | sotrastaurin -0.192 | alvocidib -0.106 | Tubastatin A 0.016 | defactinib -0.158 | [2] -0.009 | encorafenib -0.247 | [3] 0.144 | [4] -0.116 | filanesib 0.026 | zotarolimus 0.136 | pictilisib 0.424
active: rucaparib 0.809

TM7SF3 (UniProt Q9NS93)
UniProt Q9NS93, sequence (Q9NS93 whole entry, looked up): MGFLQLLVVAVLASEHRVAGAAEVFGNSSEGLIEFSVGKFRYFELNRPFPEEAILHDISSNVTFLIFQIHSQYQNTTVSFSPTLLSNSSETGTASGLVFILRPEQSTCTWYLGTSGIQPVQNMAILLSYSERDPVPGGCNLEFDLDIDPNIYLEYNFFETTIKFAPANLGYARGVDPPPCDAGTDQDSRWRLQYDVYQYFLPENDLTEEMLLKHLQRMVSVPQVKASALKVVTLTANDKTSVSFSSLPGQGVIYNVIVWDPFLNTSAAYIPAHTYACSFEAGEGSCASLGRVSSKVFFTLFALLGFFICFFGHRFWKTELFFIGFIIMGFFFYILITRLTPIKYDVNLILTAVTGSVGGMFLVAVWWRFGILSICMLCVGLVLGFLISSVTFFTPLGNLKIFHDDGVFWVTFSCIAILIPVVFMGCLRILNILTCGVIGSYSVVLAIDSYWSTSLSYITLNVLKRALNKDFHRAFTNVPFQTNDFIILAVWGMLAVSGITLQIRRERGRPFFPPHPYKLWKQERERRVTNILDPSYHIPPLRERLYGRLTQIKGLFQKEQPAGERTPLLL
inactive: saracatinib 0.072 | sotrastaurin 0.035 | alvocidib 0.068 | Tubastatin A -0.082 | [1] 0.039 | rucaparib -0.077 | [2] -0.011 | encorafenib 0.089 | [4] -0.002 | filanesib -0.218 | zotarolimus -0.042 | idasanutlin -0.015 | alisertib -0.217 | [5] 0.101 | gefitinib -0.066 | [6] 0.248 | lapatinib 0.014

SMARCA5 (UniProt O60264)
inactive: saracatinib -0.084 | sotrastaurin -0.235 | alvocidib -0.193 | Tubastatin A 0.082 | [1] 0.038 | defactinib -0.145 | rucaparib 0.035 | [2] 0.065 | encorafenib 0.116 | [3] 0.01 | [4] 0.047 | filanesib 0.047 | zotarolimus 0.043 | idasanutlin 0.059 | alisertib -0.064 | [5] -0.049 | gefitinib 0.073 | [6] -0.144 | lapatinib -0.017 | pictilisib 0.004

TANGO6 (UniProt Q9C0B7)
UniProt Q9C0B7, sequence (Q9C0B7 whole entry, looked up): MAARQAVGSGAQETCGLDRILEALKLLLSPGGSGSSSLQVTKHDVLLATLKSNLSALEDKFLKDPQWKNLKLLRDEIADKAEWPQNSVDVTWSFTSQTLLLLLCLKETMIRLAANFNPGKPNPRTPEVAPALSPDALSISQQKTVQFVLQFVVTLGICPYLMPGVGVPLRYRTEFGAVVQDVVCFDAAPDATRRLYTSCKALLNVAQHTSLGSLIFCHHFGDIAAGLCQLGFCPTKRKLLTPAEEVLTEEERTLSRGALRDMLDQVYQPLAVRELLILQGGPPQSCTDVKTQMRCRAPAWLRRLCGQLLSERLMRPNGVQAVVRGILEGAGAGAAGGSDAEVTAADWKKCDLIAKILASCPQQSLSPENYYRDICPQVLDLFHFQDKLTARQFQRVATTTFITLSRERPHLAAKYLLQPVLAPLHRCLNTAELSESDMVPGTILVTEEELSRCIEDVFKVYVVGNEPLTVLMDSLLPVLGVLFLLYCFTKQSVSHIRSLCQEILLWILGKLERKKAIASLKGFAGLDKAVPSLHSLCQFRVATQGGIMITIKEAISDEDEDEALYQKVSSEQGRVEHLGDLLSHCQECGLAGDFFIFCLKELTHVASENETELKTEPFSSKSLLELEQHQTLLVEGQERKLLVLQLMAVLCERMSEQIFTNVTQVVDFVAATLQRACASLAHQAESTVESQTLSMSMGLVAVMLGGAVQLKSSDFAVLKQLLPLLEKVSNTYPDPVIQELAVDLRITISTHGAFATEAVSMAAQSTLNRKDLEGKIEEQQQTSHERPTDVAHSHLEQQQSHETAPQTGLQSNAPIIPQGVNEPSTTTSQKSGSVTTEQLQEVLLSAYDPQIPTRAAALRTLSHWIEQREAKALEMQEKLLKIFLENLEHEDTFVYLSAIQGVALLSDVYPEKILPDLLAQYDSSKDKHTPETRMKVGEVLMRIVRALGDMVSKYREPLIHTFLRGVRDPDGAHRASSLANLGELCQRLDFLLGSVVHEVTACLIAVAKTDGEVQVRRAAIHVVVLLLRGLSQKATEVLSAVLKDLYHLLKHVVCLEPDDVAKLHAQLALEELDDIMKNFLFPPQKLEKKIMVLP
inactive: saracatinib -0.09 | sotrastaurin -0.135 | alvocidib -0.084 | Tubastatin A 0.116 | [1] -0.077 | rucaparib 0.586 | [2] 0.037 | encorafenib 0.001 | [4] -0.025 | filanesib 0.04 | zotarolimus 0.061 | idasanutlin -0.112 | alisertib 0.032 | [5] -0.015 | gefitinib -0.049 | [6] -0.036 | lapatinib 0.022

TMBIM1 (UniProt Q969X1)
UniProt Q969X1, sequence (Q969X1 whole entry, looked up): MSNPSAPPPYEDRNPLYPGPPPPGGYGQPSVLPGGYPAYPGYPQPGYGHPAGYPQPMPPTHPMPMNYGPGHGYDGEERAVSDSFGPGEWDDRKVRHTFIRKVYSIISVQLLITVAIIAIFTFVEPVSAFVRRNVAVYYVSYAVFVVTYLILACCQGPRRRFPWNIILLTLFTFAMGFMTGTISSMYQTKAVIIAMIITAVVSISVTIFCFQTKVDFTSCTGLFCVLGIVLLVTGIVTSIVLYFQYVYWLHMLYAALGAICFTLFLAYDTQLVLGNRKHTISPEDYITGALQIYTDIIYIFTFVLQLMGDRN
inactive: saracatinib -0.147 | sotrastaurin 0.012 | alvocidib 0.207 | Tubastatin A 0.002 | [1] -0.042 | defactinib 0.043 | rucaparib -0.009 | [2] -0.097 | encorafenib -0.223 | [3] 0.051 | filanesib -0.161 | zotarolimus -0.117 | idasanutlin 0.013 | alisertib -0.018 | [5] -0.254 | gefitinib -0.004 | [6] 0.088 | lapatinib 0.172 | pictilisib 0.138

SNX3 (UniProt O60493)
UniProt O60493, sequence (O60493 whole entry, looked up): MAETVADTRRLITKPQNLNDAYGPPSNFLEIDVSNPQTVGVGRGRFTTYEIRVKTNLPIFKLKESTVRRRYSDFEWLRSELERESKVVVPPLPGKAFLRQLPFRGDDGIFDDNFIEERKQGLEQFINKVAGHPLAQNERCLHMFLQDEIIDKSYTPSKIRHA
inactive: saracatinib -0.086 | sotrastaurin 0.038 | alvocidib -0.016 | Tubastatin A -0.005 | [1] 0.018 | defactinib -0.067 | rucaparib 0.081 | [2] 0.026 | encorafenib 0.194 | [3] -0.079 | [4] -0.049 | filanesib 0.012 | zotarolimus 0.022 | idasanutlin 0.075 | alisertib 0.074 | [5] -0.08 | gefitinib 0.01 | [6] 0.056 | lapatinib -0.026 | pictilisib -0.03

— the supplement of paper PMC10849652
